Assay outcomes from PubChem.
Pol beta inh – blocks human DNA polymerase beta activity | actives 1.3% (n = 340,000) | Potency, µM (titrated, usually from 114 µM), inactives show at the top dose activity change, negative = inhibition, most hits filed as inhibitors | Pol beta primer extension/strand displacement, fluorescence kinetic | AID 485314 | P06746; note: % is set by controls: 0 for no effect and ±100 for the full control effect
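Reaction started by 50 nM substrate onto compound-treated Pol beta (10 nM, 15 min preincubation, room temperature); plates read at 0 min and 10 min. Normalized concentration-effect data fitted by four-parameter Hill equation.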
POLI inh – DNA polymerase iota (human) inhibition; Q9UNA4; Pol iota fluorescent replication assay, 10 min; Potency, µM (titrated, usually from 115 µM), for inactives: top-dose activity, negative = inhibition, most hits filed as inhibitors; actives 1% (n = 390,000)
Target sequence (Q9UNA4 whole entry, looked up): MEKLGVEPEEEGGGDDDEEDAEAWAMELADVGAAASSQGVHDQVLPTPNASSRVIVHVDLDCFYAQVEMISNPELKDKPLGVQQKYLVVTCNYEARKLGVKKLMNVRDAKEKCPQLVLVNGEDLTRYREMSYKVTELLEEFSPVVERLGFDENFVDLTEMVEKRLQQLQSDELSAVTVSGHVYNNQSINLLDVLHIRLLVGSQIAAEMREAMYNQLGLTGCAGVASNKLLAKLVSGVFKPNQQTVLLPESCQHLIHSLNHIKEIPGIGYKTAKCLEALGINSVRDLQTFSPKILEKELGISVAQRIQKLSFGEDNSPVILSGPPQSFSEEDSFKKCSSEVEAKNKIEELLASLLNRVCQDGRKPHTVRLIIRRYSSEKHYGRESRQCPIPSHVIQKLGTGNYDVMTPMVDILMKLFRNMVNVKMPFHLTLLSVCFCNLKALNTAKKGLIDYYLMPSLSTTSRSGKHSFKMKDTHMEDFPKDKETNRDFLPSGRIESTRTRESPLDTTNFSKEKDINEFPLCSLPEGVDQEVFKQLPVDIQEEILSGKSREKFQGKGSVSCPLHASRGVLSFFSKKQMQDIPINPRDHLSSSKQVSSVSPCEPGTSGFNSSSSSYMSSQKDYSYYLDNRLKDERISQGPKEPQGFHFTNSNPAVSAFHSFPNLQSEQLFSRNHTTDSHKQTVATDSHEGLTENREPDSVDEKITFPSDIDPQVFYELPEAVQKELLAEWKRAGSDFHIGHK
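Pol iota at 10 nM preincubated 15 min with compounds at room temperature; reaction started with fluorescent substrate, 50 nM final. Fluorescence read kinetically at 0 and 10 min; buffer-only wells as negative control.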
FEN1 inhibitor – blocks human flap endonuclease 1; P39748; Recombinant FEN1 flap cleavage, fluorescence, 15 min; Potency, µM (doses to about 114 µM), for the others: at the highest dose activity change, negative = inhibition, most hits filed as inhibitors; actives 0.35% (n = 390,000); note: % is set by controls: 0 for no effect and ±100 for the full control effect; nearly all actives have a fitted effect of over 65% in size
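Read-out was taken twice, immediately and after 15 min, following addition of 50 nM substrate to 10 nM FEN1 that had sat with test compound for 15 min at room temperature. Curves came from a four-parameter Hill model.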
TDP1 inh – inhibitors of human tyrosyl-DNA phosphodiesterase TDP1. actives 0.28% (n = 350,000). AID 485290. Potency, µM (doses to about 130 µM), for inactives: at the highest dose activity change, negative = inhibition, usual class: inhibitors. Q9NUW8. recombinant TDP1, AlphaScreen DNA substrate cleavage; note: % is set by controls: 0 for no effect and ±100 for the full control effect; nearly all actives have a fitted effect of over 40% in size
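Recombinant E. coli-expressed Tdp1 (1 nM) preincubated with compound 15 min at RT, then 5'-biotin/3'-phosphotyrosine-FITC DNA substrate (15 nM) added for 5 min. AlphaScreen beads (10 ug/ml) added, 10 min RT; tyrosine-FITC cleavage read as signal loss.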
Pol kappa inh-1 – inhibitors of human DNA polymerase kappa. Potency, µM (doses to about 107 µM), for the others: at the highest dose activity, negative = inhibition, actives largely listed as inhibitors. Q9UBT6. purified Pol kappa, fluorescent DNA synthesis assay, 10 min. actives 0.53% (n = 400,000). AID 588579; note: % is set by controls: 0 for no effect and ±100 for the full control effect
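Enzyme at 10 nM met test compounds for 15 min at room temperature. Substrate addition (50 nM final) began the reaction, which was monitored by fluorescence at 0 and 10 min.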
Pol eta inh-1 – inhibitors of human DNA polymerase eta | Q9Y253 | recombinant Pol eta, fluorescent DNA replication assay | Potency, µM (titrated, usually from 114 µM), for the others: top-dose activity change, negative = inhibition, most hits filed as inhibitors | actives 1.2% (n = 390,000); note: % is set by controls: 0 for no effect and ±100 for the full control effect
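Pol eta at 10 nM preincubated with compounds 15 min at room temperature; reaction started with fluorescent substrate (50 nM final) and read kinetically at 0 and 10 min.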
POLI cherry-pick – Human Pol iota inhibitor confirmatory assay; Pol iota primer extension, TAMRA/BHQ fluorescence; AID 720496; shares compounds with Pol kappa inh-1; Potency, µM, usual class: inhibitors; actives 77% (n = 1,500)
Pol kappa inh-2 – confirmation of human DNA polymerase kappa inhibitors; shares compounds with Pol eta inh-1; purified Pol-kappa, fluorescent strand-displacement substrate; Potency, µM, most hits filed as inhibitors; actives 76% (n = 920)
Pol eta inh-2 – Pol eta (human) inhibition, cherry-pick confirmation. Potency, µM, usual class: inhibitors. shares compounds with Pol eta inh-1. AID 720502. actives 64% (n = 2,600). Pol eta primer extension, TAMRA/BHQ fluorescence, 10 min
* = called active by the depositor; [ ] = dose if it differs, or a comment. Only some compounds are listed: those with a hit (about 2.4% of all), similar ones and a draw of the others. Calls come from the whole dose curve; as a rule, active = well fitted curve in the direction sought with a large enough effect; inconclusive = small, poorly fitted or top-dose-only effect, or another doubt; inactive = no such curve, though single readings can be large; an effect the other way counts as inactive or inconclusive. Potency is the fitted concentration of half-maximal effect.

How did CCOC(=O)c1ccc(N2N=C(C)/C(=C/C=C/c3ccco3)C2=O)cc1 do in these assays?
Pol beta inh: inconclusive; POLI inh: inconclusive; FEN1 inhibitor: 11%; TDP1 inh: 10%; Pol kappa inh-1: -25%; Pol eta inh-1: -14%

What do the screens show for `Cc1ccc(NC(=O)CN(C)C(=O)c2cccc(-n3cccc3)c2)cc1`?
POLI inh: 8.9µM*; FEN1 inhibitor: inconclusive; Pol kappa inh-1: 18µM*; Pol eta inh-1: 2.5µM*; POLI cherry-pick: 15*; Pol eta inh-2: 17*

What do the screens show for `CC1CCCCC1NC(=O)COC(=O)c1c2c(nc3ccccc13)/C(=C\c1ccco1)CC2` (stereo not given)?
POLI inh: 3.2µM*; FEN1 inhibitor: 50µM*; Pol kappa inh-1: 22µM*; Pol eta inh-1: 10µM*; POLI cherry-pick: 60*; Pol kappa inh-2: 21*; Pol eta inh-2: 34*

Results for O=C(O)CCN1C(=O)/C(=C\c2cccc(Oc3ccccc3)c2)SC1=S ?
Pol beta inh: inconclusive; POLI inh: 25µM*; FEN1 inhibitor: inconclusive; Pol kappa inh-1: inconclusive; Pol eta inh-1: 40µM*; POLI cherry-pick: inconclusive; Pol eta inh-2: 76*

Results for CCn1c(=O)c([N+](=O)[O-])c(Cl)c2ccccc21 ?
Pol beta inh: 96%; POLI inh: inconclusive; FEN1 inhibitor: inconclusive; TDP1 inh: 3%; Pol kappa inh-1: 2%; Pol eta inh-1: -9%

Results for COc1cc(C(c2c(C(=O)O)[nH]c3ccccc23)c2c(C(=O)O)[nH]c3ccccc23)ccc1OCc1ccccc1 ?
Pol beta inh: 45µM*; POLI inh: -27%; FEN1 inhibitor: -6%; Pol kappa inh-1: inconclusive; Pol eta inh-1: 50µM*; POLI cherry-pick: inconclusive; Pol eta inh-2: inconclusive

What do the screens show for `COc1ccc(-c2nc3ccccc3c(=O)n2Cc2ccccc2)cc1OCc1ccc(NC(C)=O)cc1`?
TDP1 inh: 3%

What do the screens show for `COc1cccc(-c2cncnc2NCc2cccnc2)c1`?
Pol kappa inh-1: 6%[60.1 µM]

What do the screens show for `Cc1ccc(N=Nc2c(N)nn3c(N)c(C#N)c(C)nc23)cc1`?
Pol beta inh: 22µM*; POLI inh: inconclusive; FEN1 inhibitor: inconclusive; TDP1 inh: 3%; Pol kappa inh-1: 79µM*; Pol eta inh-1: inconclusive; POLI cherry-pick: 42*; Pol eta inh-2: inconclusive

What do the screens show for `COc1cccc(C(=O)c2cn(CC(=O)Nc3ccc4c(c3)OCCO4)c3nc(C)ccc3c2=O)c1`?
Pol beta inh: 21%; POLI inh: -3%; FEN1 inhibitor: -14%; TDP1 inh: 0%; Pol kappa inh-1: -1%; Pol eta inh-1: 11%

What do the screens show for `Cc1cc(C)cc(N2CN=c3s/c(=C\c4ccco4)c(=O)n3C2)c1`?
Pol beta inh: inconclusive; POLI inh: 8%; FEN1 inhibitor: 3%; TDP1 inh: -9%; Pol kappa inh-1: 2%; Pol eta inh-1: inconclusive

How did CCn1c(C)c(C)c2cc(C(=O)NCCN3CCCCCC3)ccc21 do in these assays?
Pol beta inh: 0%; POLI inh: 3%; FEN1 inhibitor: -21%; TDP1 inh: 14%; Pol kappa inh-1: 8%; Pol eta inh-1: 3%

How did Cc1ccc(-n2ncc3c(Nc4ccc(Oc5ccccc5)cc4)ncnc32)c(C)c1 do in these assays?
Pol beta inh: 0%; POLI inh: 23%; FEN1 inhibitor: -3%; TDP1 inh: 0%; Pol kappa inh-1: 0%[60.1 µM]; Pol eta inh-1: -14%

Results for O=[N+]([O-])c1cc(/C=N/Nc2nc3ccccc3[nH]2)c(O)cc1O ?
Pol beta inh: 20µM*; POLI inh: 45µM*; FEN1 inhibitor: inconclusive; TDP1 inh: 6%; Pol kappa inh-1: 40µM*; Pol eta inh-1: 4.5µM*; POLI cherry-pick: inconclusive; Pol eta inh-2: inconclusive

What do the screens show for `CN(C)c1ccc(/C=C2\SC(=S)N(Nc3ncc(C(F)(F)F)cc3Cl)C2=O)cc1`?
Pol beta inh: -1%; POLI inh: 11µM*; FEN1 inhibitor: inconclusive; TDP1 inh: 3%; Pol kappa inh-1: 18µM*; Pol eta inh-1: 45µM*; POLI cherry-pick: 21*; Pol eta inh-2: 19*

What do the screens show for `O=[N+]([O-])c1ccccc1NC(=S)N/N=C/c1ccc(O)c(O)c1`?
Pol beta inh: 3.5µM*; POLI inh: 8.9µM*; FEN1 inhibitor: -27%; TDP1 inh: 5%; Pol kappa inh-1: 20µM*; Pol eta inh-1: 3.5µM*; POLI cherry-pick: 47*; Pol eta inh-2: 21*

Results for CC(=O)Nc1ccc(N=Cc2c(O)c(C(=O)Nc3ccccc3)cc3ccccc23)cc1 ?
Pol beta inh: inconclusive; POLI inh: 7%; FEN1 inhibitor: -6%; TDP1 inh: -3%; Pol kappa inh-1: 5%; Pol eta inh-1: inconclusive; POLI cherry-pick: 30*; Pol kappa inh-2: 75*; Pol eta inh-2: 76*

Results for C/C(N)=C(/C#N)C(=O)CSc1nnc(Nc2c(C)cccc2C)s1 ?
Pol beta inh: inconclusive; POLI inh: inconclusive; FEN1 inhibitor: -19%; Pol kappa inh-1: 79µM*; Pol eta inh-1: 18µM*; POLI cherry-pick: inconclusive; Pol eta inh-2: 48*
